Source: PubChem BioAssay (Tox21)
Records with an inconclusive call do not appear. Where a structure was tested more than once in an assay, its records may differ in their call. Active and inactive are the calls of the source. Unless noted, the call rests on the fitted dose curve; in most records, active means well fitted curve in the direction sought with a large enough effect in the repeat runs; inconclusive means weak or mixed curves; inactive means no such curve, though single readings can be large; an effect the other way counts as inactive or inconclusive.

Legend:
[1] = qHTS assay to identify small molecule antagonists of the estrogen receptor beta (ER-beta) signaling pathway - cell viability counter screen (AID 1259382); further: nearly all actives have a fitted effect of over 55% in size; further: potency means the concentration at half of the fitted maximal effect
Method in brief: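 Cells: ER-beta-UAS-bla HEK293T, 2,000/well, 2% CS-FBS, 6 hr settle. Cpd + E2 (1nM final), 16 hr, 37C/5% CO2. Bla FRET substrate 2 hr RT, then CellTiter-Glo 30 min RT, luminescence.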

[2] = qHTS assay to identify small molecule agonists or antagonists of the thyroid stimulating hormone receptor (TSHR) signaling pathway - wild type cell line counter screen (AID 1259384; calls by dose curve)
Method in brief: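 Wild-type Hek293 cells, 800/well, 18 h at 37C, then compound with Ro20-1724 for 30 min RT. cAMP by HTRF (cAMP-d2/anti-cAMP cryptate), 1 h RT, fluorescence read. 15 concentrations, triplicates.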

[3] = target: Thyrotropin receptor (Homo sapiens) (UniProt P16473); test: qHTS assay to identify small molecule antagonists of the thyroid stimulating hormone receptor (TSHR) signaling pathway (AID 1259385; calls by dose curve; further: nearly all actives have a fitted effect of over 20% in size)
Sequence of Thyrotropin receptor (Homo sapiens) (P16473 whole entry, looked up): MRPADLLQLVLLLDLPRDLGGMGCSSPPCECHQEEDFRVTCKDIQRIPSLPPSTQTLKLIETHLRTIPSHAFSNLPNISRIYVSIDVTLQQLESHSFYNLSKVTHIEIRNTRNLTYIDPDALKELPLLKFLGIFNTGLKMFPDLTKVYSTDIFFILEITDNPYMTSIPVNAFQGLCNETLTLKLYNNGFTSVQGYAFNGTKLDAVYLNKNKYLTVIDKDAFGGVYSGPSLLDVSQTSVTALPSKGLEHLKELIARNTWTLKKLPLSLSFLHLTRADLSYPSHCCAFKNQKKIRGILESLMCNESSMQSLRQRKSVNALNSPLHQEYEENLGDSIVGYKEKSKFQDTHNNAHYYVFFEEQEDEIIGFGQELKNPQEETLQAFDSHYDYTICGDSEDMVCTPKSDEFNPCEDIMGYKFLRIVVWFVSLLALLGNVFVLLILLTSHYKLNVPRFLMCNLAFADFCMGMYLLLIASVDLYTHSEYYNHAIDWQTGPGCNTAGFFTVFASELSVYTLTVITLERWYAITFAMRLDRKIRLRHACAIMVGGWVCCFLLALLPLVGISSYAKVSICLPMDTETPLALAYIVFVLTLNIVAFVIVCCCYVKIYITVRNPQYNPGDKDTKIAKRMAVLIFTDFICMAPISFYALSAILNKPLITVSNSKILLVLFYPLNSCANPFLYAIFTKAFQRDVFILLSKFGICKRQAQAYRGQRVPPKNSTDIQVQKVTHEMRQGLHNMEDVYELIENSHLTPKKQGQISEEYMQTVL
Method in brief: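 TSHR-HEK293 cells (800/well) plated 18 h, then compounds with Ro20-1724 and TSH at 1.5 ng/mL final, 30 min at room temperature. cAMP quantified by HTRF (cAMP-d2/anti-cAMP-cryptate, 1 h); 15 concentrations in triplicate.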

[4] = qHTS assay to identify small molecule agonists of the estrogen receptor alpha (ER-alpha) signaling pathway in the presence of an antagonist - cell viability counter screen (AID 1259386);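 further: series mostly up to about 92 µM; cells exposed to compounds for 22 h at 37 °C before the viability read; nearly all actives have a fitted effect of over 30% in size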
Method in brief: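 VM7Luc4E2, stripped-serum pre-culture 5 d; 24hr plating; +ICI-182,780 10.0nM final; cpds 15 conc, 22hr, 37C/5% CO2; CellTiter-Fluor added at 21hr, fluorescence 1hr later.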

[5] = qHTS assay to identify small molecule antagonists of the progesterone receptor (PR) signaling pathway - cell viability counter screen (AID 1346798); further: series mostly up to about 92 µM; nearly all actives have a fitted effect of over 50% in size
Method in brief: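 PR-UAS-bla HEK293T cells in medium with 2% charcoal-stripped FBS were treated with compounds plus R5020 for 16 hr at 37C. Cell viability was then read by CellTiter-Glo luminescence after 30 min at room temperature in the same wells.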

[6] = qHTS assay to identify small molecule antagonists of the TGF-beta/Smad signaling pathway - cell viability counter screen (AID 1346824); further: nearly all actives have a fitted effect of over 50% in size
Method in brief: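 SBE-bla HEK 293T cells, incubated overnight, then compound plus 0.25 ng/mL TGF-beta1 (stock added) for 5 hr at 37 C. Viability was read in the same wells by CellTiter-Glo luminescence after 30 min at room temperature.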

[7] = target: Progesterone receptor (Homo sapiens) (UniProt P06401); test: qHTS assay to identify small molecule agonists of the progesterone receptor (PR) signaling pathway (AID 1346784; calls by dose curve; further: nearly all actives have a fitted effect of over 30% in size)
Sequence of Progesterone receptor (Homo sapiens) (P06401 whole entry, looked up): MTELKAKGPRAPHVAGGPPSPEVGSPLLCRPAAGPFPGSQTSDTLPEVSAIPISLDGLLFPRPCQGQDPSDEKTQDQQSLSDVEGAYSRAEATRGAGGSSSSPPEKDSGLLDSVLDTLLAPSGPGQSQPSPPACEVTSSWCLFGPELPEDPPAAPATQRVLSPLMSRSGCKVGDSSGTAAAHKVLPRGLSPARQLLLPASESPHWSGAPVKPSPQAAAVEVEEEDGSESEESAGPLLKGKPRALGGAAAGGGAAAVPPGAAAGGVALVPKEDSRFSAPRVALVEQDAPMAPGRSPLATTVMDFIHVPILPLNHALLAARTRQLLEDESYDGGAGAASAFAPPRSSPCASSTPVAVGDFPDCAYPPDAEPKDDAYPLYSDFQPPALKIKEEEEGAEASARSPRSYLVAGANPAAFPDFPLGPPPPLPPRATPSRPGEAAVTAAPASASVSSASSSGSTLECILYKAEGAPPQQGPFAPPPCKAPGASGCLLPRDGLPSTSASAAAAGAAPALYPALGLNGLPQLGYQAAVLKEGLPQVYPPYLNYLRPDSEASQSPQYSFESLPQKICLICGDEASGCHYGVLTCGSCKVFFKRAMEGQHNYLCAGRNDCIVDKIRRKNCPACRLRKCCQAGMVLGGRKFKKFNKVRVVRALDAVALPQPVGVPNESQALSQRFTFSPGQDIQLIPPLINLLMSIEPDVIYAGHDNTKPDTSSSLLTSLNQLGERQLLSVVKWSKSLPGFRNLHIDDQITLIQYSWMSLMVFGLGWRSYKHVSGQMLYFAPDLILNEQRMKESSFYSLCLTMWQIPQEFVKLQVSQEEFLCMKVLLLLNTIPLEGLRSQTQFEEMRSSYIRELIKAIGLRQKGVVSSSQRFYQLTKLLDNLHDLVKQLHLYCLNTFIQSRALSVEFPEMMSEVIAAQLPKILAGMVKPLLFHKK
Method in brief: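 PR-UAS-bla HEK 293T cells carrying a UAS-driven beta-lactamase reporter were seeded in medium with 2% charcoal-stripped FBS, preincubated 6 hr at 37C, then exposed to compounds in DMSO for 16 hr; agonism was read by LiveBLAzer B/G FRET fluorescence.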

[8] = target: Progesterone receptor (Homo sapiens) (UniProt P06401); test: qHTS assay to identify small molecule antagonists of the progesterone receptor (PR) signaling pathway (AID 1346795; active means well fitted inhibition curve with a large enough effect in the signal ratio in the repeat runs, not every such curve was filed as active; the % refers to the signal ratio; further: potency means the concentration at half of the fitted maximal effect)
Method in brief: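 PR-UAS-bla HEK293T cells carrying a UAS-driven beta-lactamase reporter were plated in medium with 2% charcoal-stripped FBS and rested 6 hr at 37C. Compounds were added with 1 nM R5020 (final) for 16 hr, then FRET substrate loaded 2 hr at room temperature.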

[9] = qHTS assay to identify small molecule agonists of the progesterone receptor (PR) signaling pathway - cell viability counter screen (AID 1346799; calls by dose curve; further: nearly all actives have a fitted effect of over 45% in size; further: potency means the concentration at half of the fitted maximal effect)
Method in brief: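 PR-UAS-bla HEK293T cells, 3,000 per well in medium with 2% charcoal-stripped FBS, were preincubated 6 hr at 37C, then exposed to compounds for 16 hr; viability was read as CellTiter-Glo luminescence after 30 min at room temperature.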

Measured: Potency

O=C(NC(=O)c1c(F)cccc1F)Nc1cc(Cl)c(OC(F)(F)C(F)C(F)(F)F)cc1Cl (stereo not drawn)
not listed: [7] | [8] | [9]
inactive: all other assays above

Cc1cc(Cl)ccc1O
not listed: [3]
inactive: all other assays above

C1CN2CCN1CC2
not listed: [3]
inactive: all other assays above

Oc1ccccc1Cl
not listed: [3]
inactive: all other assays above

CC(Oc1ccc(Cl)cc1Cl)C(=O)O (stereo not drawn)
not listed: [3] | [7]
inactive: all other assays above

CCOC(=O)c1ccccc1C(=O)OCC
not listed: [7]
inactive: all other assays above

CN(N=O)c1ccccc1
not listed: [7]
inactive: all other assays above

CCCCN(CC)C(=O)SCCC
not listed: [7]
inactive: all other assays above

C=CCO
inactive: all assays above

OC(O)C(Cl)(Cl)Cl
not listed: [3]
inactive: all other assays above

COCCl
not listed: [3]
inactive: all other assays above

CC(C)OC(=O)Nc1ccccc1
not listed: [7]
inactive: all other assays above

NCCc1ccc(O)cc1
21.5 µM (active) and inactive: [9]
not listed: [3] | [7]
inactive: all other assays above

C#CCN(C)[C@H](C)Cc1ccccc1
inactive: all assays above

Nc1ccc(Cc2ccc(N)cc2)cc1
not listed: [7]
inactive: all other assays above

CN(C)[C@@H]1C(=O)C(C(N)=O)=C(O)[C@@]2(O)C(=O)C3=C(O)c4c(O)cccc4[C@@](C)(O)[C@H]3C[C@@H]12
inactive: all assays above

CCN(CC)CCO
not listed: [3] | [7]
inactive: all other assays above

CC(C)N1C(=O)c2ccccc2NS1(=O)=O
not listed: [3] | [7]
inactive: all other assays above

CCNc1nc(NC(C)C)nc(SC)n1
inactive: all assays above

ClCc1cccnc1
not listed: [7]
inactive: all other assays above

OCCN(CCO)CCO
inactive: all assays above

Nc1ccc(Br)cc1
active: [8] 61 µM
27.3 µM (active) and inactive: [9]
inactive: all other assays above

Cc1cc(-c2cc(C)c(N)c(C)c2)cc(C)c1N
not listed: [2] | [3] | [8]
inactive: all other assays above

CN1C(=O)CN=C(c2ccccc2)c2cc(Cl)ccc21
27.7 µM (active) and inactive: [9]
inactive: [1] | [3] | [4] | [5] | [6]

CC1OC(C)OC(C)O1 (stereo not drawn)
not listed: [2] | [3] | [7]
inactive: all other assays above

CN(C)N=O
not listed: [2] | [3]
inactive: all other assays above

CC(C)(C)OOC(C)(C)C
not listed: [2]
inactive: all other assays above

CN=C=S
not listed: [2] | [3]
inactive: all other assays above

O=NN1CCCCCCC1
not listed: [2] | [3]
inactive: all other assays above

O=NN1CCCC1
not listed: [3] | [5] | [7]
inactive: all other assays above

COC(=O)NS(=O)(=O)c1ccc(N)cc1
not listed: [2]
inactive: all other assays above

O=c1[nH]c2ccccc2c(=O)o1
not listed: [2]
inactive: all other assays above

BrCCBr
not listed: [2]
inactive: all other assays above

CCCCN(CCCC)SN(C)C(=O)Oc1cccc2c1OC(C)(C)C2
not listed: [2] | [3]
inactive: all other assays above

CC(C)(Cl)Cl
not listed: [2] | [7]
inactive: all other assays above

CCCCOC(=O)c1ccccc1C(=O)OCCCC
inactive: [1] | [4] | [5] | [9] | [6]

O=S(=O)(c1ccc(O)cc1)c1ccc(O)cc1
not listed: [2] | [3]
inactive: all other assays above

CCC(C)(CC)c1cc(NC(=O)c2c(OC)cccc2OC)on1
inactive: [1] | [4] | [9] | [6]

CCOP(OCC)OCC
not listed: [2] | [3]
inactive: all other assays above

C1CC2OC2CC1C1CO1 (stereo not drawn)
not listed: [2] | [3]
inactive: all other assays above

CC(C)OC(=O)Nc1cccc(Cl)c1
not listed: [2] | [7] | [8]
inactive: all other assays above

CCC12COCN1COC2
not listed: [2]
inactive: all other assays above

C=C(C)CCl
not listed: [2] | [3]
inactive: all other assays above

CC(NC(C)(C)C)C(=O)c1cccc(Cl)c1 (stereo not drawn)
not listed: [2] | [3]
inactive: all other assays above

CCCCCCCCCl
not listed: [2] | [3] | [8]
inactive: all other assays above

CCC[N+](=O)[O-]
23.9 µM (active) and inactive: [1]
19 µM (active) and inactive: [9]
inactive: [3] | [4] | [6]
8.48 µM (active) and inactive: [8]

Nc1ccc(Oc2ccc(N)cc2)cc1
not listed: [2] | [7]
inactive: all other assays above

O=C(O)c1ccccn1
not listed: [2] | [3]
inactive: all other assays above

CCc1cccc(C)c1N(C(=O)CCl)C(C)COC (stereo not drawn)
not listed: [2] | [8]
inactive: all other assays above

CC(C)(C)OOC(=O)c1ccccc1
not listed: [2] | [3]
inactive: all other assays above

COP(N)(=O)SC (stereo not drawn)
not listed: [2]
inactive: all other assays above

O=S(=O)(c1ccc(Cl)cc1)c1cc(Cl)c(Cl)cc1Cl
active: [8] 13.7 µM
inactive: [1] | [2] | [4] | [5] | [6]

Nc1c(Cl)c(Cl)nc(C(=O)O)c1Cl
not listed: [3] | [7]
inactive: all other assays above

C[C@]12CC[C@H]3[C@@H](CC[C@@]45O[C@@H]4C(O)=C(C#N)C[C@]35C)[C@@H]1CC[C@@H]2O
not listed: [2] | [8]
inactive: all other assays above

O=Cc1cccc(Oc2ccccc2)c1
not listed: [2] | [3] | [7]
inactive: all other assays above

COC(=O)c1ccccc1N
not listed: [2] | [3] | [7]
inactive: all other assays above

CC(C)NC(=O)N1CC(=O)N(c2cc(Cl)cc(Cl)c2)C1=O
not listed: [3] | [7] | [8]
inactive: all other assays above

CCCC1COC(Cn2cncn2)(c2ccc(Cl)cc2Cl)O1 (stereo not drawn)
inactive: [1] | [3] | [4] | [7]
active: [8] 17.5 µM

O=c1ccc(=O)[nH][nH]1
not listed: [2] | [7]
inactive: all other assays above
